Experimental data published in the OligoGym collection.

Target: P2RY8
Assay: pooled miR-30 sensor sort-seq; sequence = guide strand
Conditions: shRNA
Note: reference of the scale not given here.

| Sequence | sensor-assay potency score (higher = more potent) |
| --- | --- |
| TACACGTGGTAGTAGCTCTTGC | -0.559 |
| TTGAGGACGTCGAAGCAGGTGA | -0.556 |
| TTTCACTCAAAGCTCAACCAGT | 0.0389 |
| TCAACCAGTGAACAGACTGAGT | -1.22 |
| TTTTCCATCTTAAAACATGTGT | -0.223 |
| TTCAGCTTTGGAACAGTCTAGA | -0.295 |
| TTGATCATGAAGATGACCGACG | -0.289 |
| TTGCTTTCTAGGGTTCAGCTTT | -0.874 |
| TTCATTACTAAACCATCTCTGT | -0.448 |
| TACTGTGAAGATGCTACTCTGA | -0.29 |
| TGGAACAGTCTAGAGAAGCAGG | -1.38 |

Target: P4HA2
Assay: as above
Conditions: shRNA

| Sequence | sensor-assay potency score (higher = more potent) |
| --- | --- |
| TAGACAGCTAACTCTGCTGCAG | -0.415 |
| TTGCCTGGTACTTGGTTCCTGG | -0.843 |
| TTATTGGAGACCCACTTGCAGC | -1.45 |
| TTCTACATCACTCATGTAGTTA | -0.685 |
| TATCTCGTCCTCATCAGTGGGG | 0.413 |
| TTTAGGTTTTGCGATCTCCTTG | -0.309 |
| TTAAGAAACGTCGCTAACCTAT | -0.763 |
| TTGCAACCTGTAACAATTCTGC | -0.407 |
| TAATCTTGGAAAGCTTGGCTTC | -0.909 |
| TTAACGTTTTTTCTCTCTCTTC | -0.749 |
| TTAGGTTTTGCGATCTCCTTGA | 0.73 |
| TTGTACCAGAACACAGCTGTAC | -0.305 |

Target: P4HB
Assay: as above
Conditions: shRNA

| Sequence | sensor-assay potency score (higher = more potent) |
| --- | --- |
| TTCCTGAAGAACTTGATGGTGG | 0.134 |
| TTCACCTCCAAAAATCTTCGGG | 0.109 |
| TTGTAATCAATGACCGTCCTGT | 0.492 |
| TTTGATAAAGTCCAGCAGGTTC | -0.96 |
| TAGAACTCCACAAAGACGTTTT | -0.145 |
| TTGGCAGTCGAGTCCATCTTGG | -1.06 |
| TTGACAGGCTGCTTGTCCCAGT | -0.656 |
| TATTTGGAGAACACGTCACTGT | -0.00902 |
| TTGGAGAACACGTCACTGTTGG | 0.0264 |
| TTTCTTAAAACCATCCAGCGTG | -0.457 |
| TTGCAGTGACCACACCATGGGG | -1.18 |
| TTTCTGATCATCGTCTTCCTCC | 0.0481 |

Target: PAFAH1B2
Assay: as above
Conditions: shRNA

| Sequence | sensor-assay potency score (higher = more potent) |
| --- | --- |
| TACCCAGACAACAATGACCTTA | -0.359 |
| TTAGTCTCCACAAAACATGTCT | -0.124 |
| TTGTGCTGAGACATCCATCGGT | 0.723 |
